Experiments:
[1] = system: CLZ3 (HCA2 human fibroblast dual HR-NHEJ reporter); test: NHEJ repair efficiency (GFP+ cells) relative to control (log10 fold); higher = more non-homologous end joining; settings: 5 µM; doxycycline 0.5 ug/mL
[2] = system: CLZ3 (HCA2 human fibroblast dual HR-NHEJ reporter); test: HR repair efficiency (tdTomato+ cells) relative to control (log10 fold); higher = more homologous recombination; settings: 5 µM; doxycycline 0.5 ug/mL
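Wherever HR repair efficiency (tdTomato+ cells) relative to control is given: compound given one day before doxycycline, which switches on I-SceI endonuclease expression to create double-strand breaks within the integrated reporter.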
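Wherever NHEJ repair efficiency (GFP+ cells) relative to control is given: compound given one day ahead of doxycycline, which switches on I-SceI endonuclease to cut the chromosomally integrated reporter and create DSBs.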

Row | Structure (SMILES) | NHEJ repair efficiency (log10) [1] | HR repair efficiency (log10) [2]
1 | COC(=O)C1=CO[C@@H](O[C@@H]2O[C@H](CO)[C@@H](O)[C@H](O)[C@H]2O)[C@H]2[C@@H]1C(=O)C[C@@H]2C [Verbenalin] | 0.0793 | 0.178
2 | COc1ccccc1 [Anisole] | 0.105 | 0.043
3 | C=C1C(=O)[C@@]23CC[C@@H]4C(C)(C)[C@H](O)CC[C@@]4(C)[C@@H]2[C@@H](O)C[C@@H]1C3 [Tenuifolin A] | -0.0342 | -0.13
4 | COc1c(O[C@@H]2O[C@H](CO)[C@@H](O)[C@H](O)[C@H]2O)cc2occ(-c3ccc(O)cc3)c(=O)c2c1O [Tectoridin] | 0.116 | 0.192
5 | Oc1ccc2c(c1)OCO2 [Sesamol] | 0.111 | 0.234
6 | C[C@H]1O[C@H](OC[C@H]2O[C@@H](Oc3c(-c4ccc(O)cc4)oc4cc(O)cc(O)c4c3=O)[C@H](O)[C@@H](O)[C@@H]2O)[C@@H](O)[C@@H](O)[C@@H]1O [Kaempferol-3-O-Rutinoside] | 0.0149 | -0.078
7 | O=c1oc2c(O)c(O)cc3c(=O)oc4c(O)c(O)cc1c4c23 [Ellagic Acid] | -0.0512 | -0.174
8 | COc1cc2c(cc1O)CC[n+]1cc3c(OC)c(OC)ccc3cc1-2 [Jateorrhizine] | -0.216 | -0.189
9 | C=C[C@H]1[C@H](O[C@@H]2O[C@H](CO)[C@@H](O)[C@H](O)[C@H]2O)OC=C(C(=O)OC)[C@H]1CC(=O)O [Secoxyloganin] | 0.0169 | -0.19
10 | C=C[C@H]1[C@H](O[C@@H]2O[C@H](CO)[C@@H](O)[C@H](O)[C@H]2O)OC=C2C(=O)OCC[C@]21O [Swertiamarin] | -0.0365 | -0.0353
11 | Cc1cc(O)cc(O[C@@H]2O[C@H](CO)[C@@H](O)[C@H](O)[C@H]2O)c1 [Orcinol Glucoside] | 0.0229 | -0.0841
12 | C[C@@H]1O[C@@H](OC[C@H]2O[C@@H](Oc3cc(O)c4c(c3)O[C@H](c3ccc(O)c(O)c3)CC4=O)[C@H](O)[C@@H](O)[C@@H]2O)[C@H](O)[C@H](O)[C@H]1O [Eriocitrin] | 0.00276 | -0.0151
13 | CCCCC[C@H](O)CC(=O)CCc1ccc(O)c(OC)c1 [6-Gingerol] | -0.0809 | 0.0839
14 | C[C@H](CC[C@@]1(O)O[C@H]2C[C@H]3[C@@H]4CC=C5C[C@@H](O[C@@H]6O[C@H](CO)[C@@H](O[C@@H]7O[C@@H](C)[C@H](O)[C@@H](O)[C@H]7O)[C@H](O)[C@H]6O[C@@H]6O[C@@H](C)[C@H](O)[C@@H](O)[C@H]6O)CC[C@]5(C)[C@H]4CC[C@]3(C)[C@H]2[C@@H]1C)CO[C@@H]1O[C@H](CO)[C@@H](O)[C@H](O)[C@H]1O [Protodioscin] | -0.00725 | -0.042
15 | COc1cc([C@@H]2Oc3c(O)cc([C@H]4Oc5cc(O)cc(O)c5C(=O)[C@@H]4O)cc3[C@H]2CO)ccc1O [Silicristin] | -0.0735 | 0.068
16 | C[C@H]1O[C@H](O[C@@H]2[C@@H](O)[C@H](OCCc3ccc(O)c(O)c3)O[C@H](CO[C@H]3OCC(O)(CO)[C@@H]3O)[C@H]2OC(=O)/C=C/c2ccc(O)c(O)c2)[C@@H](O)[C@@H](O)[C@@H]1O (stereo partly specified) [Forsythoside B] | 0.0465 | 0.076
17 | OC[C@H]1O[C@@H](O[C@@H]2OC=C[C@H]3[C@H](O)[C@@H]4O[C@]4(CO)[C@@H]23)[C@H](O)[C@@H](O)[C@@H]1O [Catalpol] | 0.0212 | 0.00259
18 | COc1c(O[C@@H]2O[C@H](C(=O)O)[C@@H](O)[C@H](O)[C@H]2O)cc(O)c2c(=O)cc(-c3ccccc3)oc12 [Wogonoside] | -0.0783 | -0.00302
19 | C=CC(C)(C)c1cc(/C=C/C(=O)c2ccc(O)cc2)c(OC)cc1O [Licochalcone A] | -0.106 | 0.0473
20 | C=C1CC[C@H]2C(=C)CC[C@H]3C(=C)C(=O)O[C@@H]3[C@@H]12 [Dehydrocostus Lactone] | -0.02 | 0.03
21 | COc1ccc(-c2cc(=O)c3c(O)cc(O)c(-c4cc(-c5cc(=O)c6c(O)cc(OC)cc6o5)ccc4OC)c3o2)cc1 [Sciadopitysin] | 0.0652 | 0.234
22 | COc1ccc(-c2cc(=O)c3c(O)cc(O[C@@H]4O[C@H](CO[C@@H]5O[C@@H](C)[C@H](O)[C@@H](O)[C@H]5O)[C@@H](O)[C@H](O)[C@H]4O)cc3o2)cc1 [Linarin] | -0.0758 | 0.00777
23 | CC1(C)CC[C@]2(C(=O)O)CCC3=C([C@@H](CCl)C[C@@H]4[C@@]5(C)C[C@H](O)[C@H](O)[C@@](C)(C(=O)O)[C@@H]5CC[C@@]34C)[C@@H]2C1 [Tenuigenin] | 0.0402 | 0.0517
24 | O=Cc1ccc(CO)o1 [5-Hydroxymethylfurfural] | -0.214 | 0.0126

Row | Structure (SMILES) | NHEJ repair efficiency (log10) [1] | HR repair efficiency (log10) [2]
25 | O=c1cc(-c2ccc(O)cc2)oc2cc(O)c([C@@H]3O[C@H](CO)[C@@H](O)[C@H](O)[C@H]3O)c(O)c12 [Isovitexin] | 0.0409 | 0.0479
26 | O=c1ccc2ccc(O)cc2o1 [Umbelliferone] | 0.115 | 0.269
27 | CC1(C)CCC2(C(=O)OC3OC(CO)C(O)C(O)C3O)CCC3(C)C(=CCC4C5(C)CCC(OC6OC(C(=O)O)C(OC7OCC(O)C(OC8OC(CO)C(O)C(O)C8O)C7O)C(O)C6O)C(C)(C)C5CCC43C)C2C1 (stereo unspecified) [Oleanoside A] | -0.111 | 0.164
28 | COc1cc(C(=O)O)cc(OC)c1O [Syringic acid] | -0.0271 | -0.177
29 | CC(=O)OC(C)C(C)C(=O)OCC12C3CC(C)(C)[C@H](O[C@@H]1C[C@]1(C)C3=CCC3C4(C)CCC(O[C@@H]5O[C@H](C(=O)O)[C@@H](O[C@H]6O[C@H](CO)[C@@H](O)[C@H](O)[C@H]6O)[C@H](O)[C@H]5O[C@@H]5OC[C@@H](O)[C@H](O)[C@H]5O)[C@](C)(CO)C4CCC31C)C2O (stereo partly specified) [Sodium Aescinate] | 0.101 | 0.0537
30 | NCC(=O)O [Aminoacetic acid] | 0.185 | 0.151
31 | C[C@H]1[C@H](C)CC[C@]2(C(=O)O)CC[C@]3(C)C(=CC[C@@H]4[C@@]5(C)CC[C@H](O)C(C)(C)[C@@H]5CC[C@]43C)[C@H]12 [Ursolic Acid] | 0.324 | -0.12
32 | O=c1cc(-c2ccc(O[C@@H]3O[C@H](CO)[C@@H](O)[C@H](O)[C@H]3O)cc2)oc2cc(O)c([C@@H]3O[C@H](CO)[C@@H](O)[C@H](O)[C@H]3O[C@@H]3OC[C@H](O)[C@H](O)[C@H]3O)c(O)c12 [Vaccarin] | -0.0315 | -0.086
33 | COc1ccc([C@@H]2OC[C@H]3[C@@H]2CO[C@@H]3c2ccc(O[C@@H]3O[C@H](CO)[C@@H](O)[C@H](O)[C@H]3O)c(OC)c2)cc1OC [Forsythin] | -0.0743 | -0.0814
34 | COc1ccc(C(=O)O)cc1 [Anisic Acid] | 0.0832 | 0.118
35 | CC(C)=CCC/C(C)=C/C=C/C(C)=C/C=C/C(C)=C/C=C/C=C(C)/C=C/C=C(C)/C=C/C=C(\C)CCC=C(C)C [Lycopene] | -0.109 | 0.0372
36 | C[C@H]1CC[C@@]2(OC1)O[C@H]1C[C@H]3[C@@H]4CC[C@@H]5C[C@@H](O)CC[C@]5(C)[C@H]4CC[C@]3(C)[C@H]1[C@@H]2C [Sarsasapogenin] | -0.068 | 0.0364
37 | COc1cc(/C=C/C(=O)O)ccc1O [Sodium Ferulate] | -0.0171 | 0.0132
38 | CCCCCCCCCCCCCCCC(=O)OC [Methyl Palmitate] | 0.0451 | 0.0601
39 | CC(C)=CCc1cc2c(cc1O)O[C@H](c1ccc(O)cc1)CC2=O [Bavachin] | 0.0703 | 0.0642
40 | COc1cc2c(cc1O)CC[n+]1cc3c(OC)c(OC)ccc3cc1-2 [Jatrorrhizine] | -0.00725 | 0.0284
41 | CC1(C)[C@@H](O[C@H]2O[C@H](C(=O)O)[C@@H](O)[C@H](O)[C@H]2O[C@@H]2O[C@H](C(=O)O)[C@@H](O)[C@H](O)[C@H]2O)CC[C@]2(C)[C@H]3C(=O)C=C4[C@@H]5C[C@@](C)(C(=O)O)CC[C@]5(C)CC[C@@]4(C)[C@]3(C)CC[C@@H]12 [Monoammonium Glycyrrhizinate] | 0.137 | -0.00605
42 | COc1ccc2cc1Oc1ccc(cc1)C[C@H]1c3cc(c(OC)cc3CCN1C)Oc1c(OC)c(OC)cc3c1[C@H](C2)N(C)CC3 [Tetrandrine] | 0.294 | -0.328
43 | CC(C)=CCc1c(-c2ccc(O)cc2O)oc2c3c(cc(O)c2c1=O)OC(C)(C)C=C3 [Morusin] | 0.0648 | -0.298
44 | COc1ccc(-c2oc3c(CC=C(C)C)c(O[C@@H]4O[C@H](CO)[C@@H](O)[C@H](O)[C@H]4O)cc(O)c3c(=O)c2O[C@@H]2O[C@@H](C)[C@H](O)[C@@H](O)[C@H]2O[C@@H]2OC[C@@H](O)[C@H](O)[C@H]2O)cc1 [Epimedin B] | -0.0634 | -0.0516
45 | CC(C)=CC[C@H](O)/C(C)=C/CO[C@@H]1O[C@H](CO)[C@@H](O)[C@H](O)[C@H]1O [Rosiridin] | 0.096 | 0.104
46 | C[C@H]1O[C@@H](O[C@H]2CC[C@@]3(C)[C@@H](CC[C@]4(C)[C@@H]3C=CC3=C5CC(C)(C)CC[C@]5(CO)[C@H](O)C[C@]34C)[C@]2(C)CO)[C@H](O)[C@@H](O[C@@H]2O[C@H](CO)[C@@H](O)[C@H](O)[C@H]2O)[C@H]1O [Saikosaponin B2] | 0.0489 | 0.123
47 | C/C=C(\C)C(=O)OC1c2c(ccc3ccc(=O)oc23)OC(C)(C)C1OC(=O)/C(C)=C/C (stereo unspecified) [Praeruptorin B] | -0.0992 | 0.0577
48 | O[C@@H]1[C@@H](O)[C@@H](OC/C=C/c2ccccc2)O[C@H](CO[C@@H]2OC[C@H](O)[C@H](O)[C@H]2O)[C@H]1O [Rosavin] | 0.0495 | 0.148

Reference: the supplement of paper PMC7380943
